Assay outcomes as filed in PubChem.
Tb PFK inh: inhibitors of T. brucei phosphofructokinase | O15648 | T. brucei PFK, ADP-Glo luminescence | Potency, µM (highest dose often 57.5 µM), for the others: at the top dose activity, negative = inhibition, most hits filed as inhibitors | 0.17% of 330,000 active;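 also: 0% = uninhibited 1x PFK enzyme wells and -100% = no-enzyme wells; nearly all actives have a fitted effect of over 60% in size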
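1.25 nM PFK with 0.5 mM F6P and 0.1 mM ATP in 0.1 M TEA pH 8.0, 5 mM MgCl2, incubated 45 min at room temperature; ADP measured by ADP-Glo luminescence; compounds titrated up to 57 uM.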
VDR inh: inhibitors of human vitamin D receptor; P11473; VDR-SRC2-3 peptide fluorescence polarization, 2 h; Potency, µM, for inactives: max response, negative = inhibition, most hits filed as inhibitors; 0.93% of 400,000 active; AID 504847; also: % is scaled to controls: 0 for no effect and ±100 for the full control effect
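Fluorescence polarization assay of small-molecule disruption of VDR binding to coregulator peptide SRC2-3. Compounds and controls pin-transferred, then read after 2 h incubation at ambient room temperature.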
PLK1 PBD inh: PLK1 (human) polo-box domain binding inhibition; AID 720504; Plk1 PBD binding of FITC phosphopeptide, fluorescence polarization; 2.8% of 360,000 active; Potency, µM, without a hit: max response, negative = inhibition, actives largely listed as inhibitors; also: series mostly up to about 57 µM; % is scaled to controls: 0 for no effect and ±100 for the full control effect; nearly all actives have a fitted effect of over 65% in size
Target sequence (P53350 whole entry, looked up, the tested form may be a part): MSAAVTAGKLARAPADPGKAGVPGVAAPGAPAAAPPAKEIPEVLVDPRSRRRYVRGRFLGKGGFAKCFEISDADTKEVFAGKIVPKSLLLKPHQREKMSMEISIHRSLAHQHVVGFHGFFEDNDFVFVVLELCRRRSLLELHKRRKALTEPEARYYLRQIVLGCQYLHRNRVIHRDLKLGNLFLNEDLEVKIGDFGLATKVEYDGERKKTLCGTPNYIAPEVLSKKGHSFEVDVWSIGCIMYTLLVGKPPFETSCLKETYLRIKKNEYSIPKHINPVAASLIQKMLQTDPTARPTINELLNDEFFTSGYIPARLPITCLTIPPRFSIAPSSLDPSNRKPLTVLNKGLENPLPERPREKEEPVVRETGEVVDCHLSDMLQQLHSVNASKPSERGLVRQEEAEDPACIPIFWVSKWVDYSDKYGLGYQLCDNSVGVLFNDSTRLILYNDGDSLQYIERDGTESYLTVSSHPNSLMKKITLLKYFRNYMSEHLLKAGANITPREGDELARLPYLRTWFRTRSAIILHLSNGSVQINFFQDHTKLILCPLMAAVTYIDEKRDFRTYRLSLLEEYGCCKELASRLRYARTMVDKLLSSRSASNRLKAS
BRCA1 expr act: increases BRCA1 expression; MCF7-BRCA1-FFLuc reporter, luminescence, 48 h; response scale: scaled: vehicle 0%, 10 µM genistein 100%; Potency, µM (top dose mostly 46.1 µM), inactives show at the top dose activation, most hits filed as activators; 1.1% of 380,000 active; also: nearly all actives have a fitted effect of over 80% in size
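Cells: MCF7-BRCA1-FFLuc, 2000/well. Exposure: 48 h, 37 °C, 5% CO2. Read: luminescence, 15 min post-substrate. Controls: genistein 10 microM (maximal activation), DMSO (neutral).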
The depositor's hits bear a star; u = inconclusive; x = not tested or not shown. Sampled rows, rich in hits. Any-hit rate of the full collection: about 3.9%. Calls follow the shape of the dose curve; as a rule, active = well fitted curve in the direction sought with a large enough effect; inconclusive = small, poorly fitted or top-dose-only effect, or another doubt; inactive = no such curve, though single readings can be large; an effect the other way counts as inactive or inconclusive. Potency is read from the fitted curve at half-maximal effect.

SMILES	Tb PFK inh	VDR inh	PLK1 PBD inh	BRCA1 expr act
CC(C)NOC(=O)c1ccc(Cl)cc1	-17%	-12%	30µM*	14%
COc1ccc(C2CC(c3cccc(OC)c3)n3nc(N)nc3N2)cc1 (centres undefined)	1%	-15%	-1%	2%
CCOC(=O)CSc1nc(-c2ccc(OC)cc2)ns1	-6%	-8%	11µM*	-3%
O=C(Cc1ccc(Cl)cc1)NC1CC(=O)N(c2ccc3c(c2)OCCO3)C1 (centres undefined)	x	10%	x	0%
Cc1cc(=O)oc2cc(NC(=O)c3cc4ccccc4o3)ccc12	-5%	x	x	x
Cc1ccc(C(=O)Nc2nc(-c3ccc4c(c3)OCCO4)cs2)o1	x	x	1%	8.9µM*
CCN(CC)CCCNc1oc(/C=C/c2ccc(OC)c(OC)c2)nc1C#N	x	4%	x	x
Cc1cc(C)cc(OCC(=O)NN2C(=O)c3ccccc3C2=O)c1	-4%	u	-8%	-2%
Oc1cc2cc(-c3csc(-c4ccc(F)cc4)n3)cc3c2n1CCC3	x	x	x	13µM*
O=C(C(=O)N1CCN(c2cccc(Cl)c2)CC1)N1CCCCC1	-9%	2%	-17%	6%
CCOC(=O)c1ccc(NC(=O)CSc2nccn2Cc2ccc(OC)cc2)cc1	x	13%	x	x
O=C(Cc1c[nH]c2ccccc12)N1CCc2ccccc21	0%	-6%	-2%	11µM*
CCOC(=O)c1c(-c2ccc(Br)cc2)csc1NC(=O)c1ccccc1F	x	-12%	x	x
NC1=C(Br)C(=O)c2ncccc2C1=O	x	u	7.5µM*	-86%
CSCCC(c1nc2ccccc2[nH]1)n1c(-c2cc(C(F)(F)F)cc(C(F)(F)F)c2)nc2ccccc21 (centres undefined)	x	x	0%	x
Clc1ccc(-c2noc(CN(Cc3ccccn3)CC3CCCO3)n2)cc1 (centres undefined)	-3%	22%	-4%	-14%
O=[N+]([O-])c1ccc(-n2nnnc2-c2ccccc2)cc1	-7%	22µM*	11µM*	-9%
O=C(Nc1ccccc1C(=O)O)c1cccc(NS(=O)(=O)c2ccc(Br)cc2)c1	-1%	u	42µM*	-16%
O=C1/C(=C/c2ccco2)CCc2ccccc21	-19%	-21%	-11%	36%
CC(=O)Nc1ccc(SCC(Cc2ccccc2)N2CCN(CC(C)C)CCC2=O)cc1 (centres undefined)	x	-25%	x	x
COc1cc(/C=C(\C#N)c2nc3ccc(C)cc3[nH]2)c([N+](=O)[O-])cc1OC	-1%	-24%	-1%	-33%
Cc1ccc(OCCOc2ccc(Br)cc2)c([N+](=O)[O-])n1	-21%	-3%	-8%	3.2µM*
CC(=O)c1ccc(N2CCN(C(=O)CNC(=O)c3ccc(Br)o3)CC2)cc1	x	x	3%	0%
COc1cc(/C=C/c2nc3ccccc3c(=O)[nH]2)cc(OC)c1OC	0%	22%	2%	-7%
Fc1cccc(Cc2c(-c3ccco3)nc3c(Cl)cc(C(F)(F)F)cn23)c1	x	x	12µM*	-28%
SMILES	Tb PFK inh	VDR inh	PLK1 PBD inh	BRCA1 expr act
COc1cccc(C(=O)COc2ccc3c(C)c(Cc4ccccc4)c(=O)oc3c2)c1	1%	-3%	-15%	8%
Cc1ccc(-c2nc3ccc(C(=O)O)cc3nc2-c2ccc(C)cc2)cc1	0%	-6%	30µM*	-31%
Cc1ccc(C2C=C(c3ccccc3)Nc3ncnn32)cc1 (centres undefined)	x	u	30µM*	-7%
N/C(=N\OC(=O)Cc1ccc(-c2ccccc2)cc1)c1ccccn1	-1%	12%	0%	73%
O=C(N/N=C/c1cccc2ccccc12)c1ccncc1	-2%	-2%	4%	-15%
O=[N+]([O-])c1ccc(/C=C2\C=Cc3ccccc32)cc1	x	x	x	42%
CCCCCCCc1c(C#N)c(N)[nH]c(=S)c1C#N	2%	u	24µM*	-8%
S=C(NN=Cc1ccc2c(c1)OCO2)NN=Cc1ccc2c(c1)OCO2	x	u	-5%	3%
COc1ccc(CNc2ccnc(-c3cccc(C#N)c3)n2)c(OC)c1	x	-7%	x	x
C/C(=N\OC(=O)c1ccc(Cl)cc1)c1sc(-c2ccccc2)nc1C	0%	-9%	-1%	4µM*
Cc1noc(C)c1NC(=O)N(C)C[C@H]1OCc2cnnn2CCCC(=O)N([C@H](C)CO)C[C@@H]1C	x	x	-7%	7%
